Laboratory results published in PubChem BioAssay (Tox21).
Results filed as inconclusive are left out. A number with no mark means an inactive call. Calls come from the whole dose curve; as a rule, active = well fitted inhibition curve with a large enough effect in the repeat runs; inconclusive = weak or mixed curves; inactive = flat fitted curve, though single readings scatter.

target: Luciferin 4-monooxygenase (Photinus pyralis) (UniProt P08659); test: qHTS assay to identify small molecule inhibitors of firefly luciferase (AID 1224835); note: nearly all actives have a fitted effect of over 25% in size; details: purified P. pyralis luciferase, luminescence inhibition; series mostly up to 115 µM; activity change, negative = inhibition: at the top concentration
Sequence (P08659 whole entry, looked up): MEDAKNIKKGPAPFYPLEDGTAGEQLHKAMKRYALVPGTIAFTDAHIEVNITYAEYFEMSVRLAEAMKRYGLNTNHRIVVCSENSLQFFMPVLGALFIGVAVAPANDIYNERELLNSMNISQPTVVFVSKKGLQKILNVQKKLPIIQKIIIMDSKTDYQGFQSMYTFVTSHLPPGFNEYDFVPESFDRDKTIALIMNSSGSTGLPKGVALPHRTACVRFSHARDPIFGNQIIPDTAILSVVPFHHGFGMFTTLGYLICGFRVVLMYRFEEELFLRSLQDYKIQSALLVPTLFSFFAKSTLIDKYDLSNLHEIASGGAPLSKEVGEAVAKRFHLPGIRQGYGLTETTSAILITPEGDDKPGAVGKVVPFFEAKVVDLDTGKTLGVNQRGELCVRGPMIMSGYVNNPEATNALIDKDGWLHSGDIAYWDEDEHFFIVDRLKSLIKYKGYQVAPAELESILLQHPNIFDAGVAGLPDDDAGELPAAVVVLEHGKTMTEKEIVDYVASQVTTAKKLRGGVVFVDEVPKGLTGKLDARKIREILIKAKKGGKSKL
Description: U.S. Tox21 Program National Center for Advancing Translational Sciences [NCATS] NIH Chemical Genomics Center [NCGC] U.S. Environmental Protection Agency [EPA] National Institutes of Environmental Health Sciences [NIEHS] National Toxicology Program [NTP] U.S. Food and Drug Administration [FDA] Tox21 Assay Overview: Firefly (Photinus pyralis) luciferase is one of the most commonly used transcriptional reporters. Firefly luciferase reporter-gene assays are generally considered one of the most sensitive assay types (Wood, 1995; Wood, 1998). However, it was initially observed, in 1991, by Thompson et al., that compounds that resemble the substrates of firefly luciferase (FLuc) can act as competitive inhibitors of the enzyme, and that these compounds, upon interaction with luciferase in the cell, can actually stabilize the protein and increase its half-life. Previous profiling work by other groups to determine the prevalence of compounds that affect FLuc enzymatic activity (PubChem AID 411) identified that ~3% of the MLSMR library (then at ~72K) inhibited FLuc. […] Thus the Tox21 10K library is profiled for activity against FLuc using a biochemical assay of purified FLuc and KM concentrations of FLuc substrates (D-luciferin and ATP).
These assay plates were then treated with 23nL of compound or DMSO using a Kalypsys pin tool, which allows for delivery of a 6-point interplate titration of each compound to the assay plate (quantitative HTS.) 1 uL of firefly luciferase mix (containing 50 mM Tris acetate, pH 7.6, 0.04 uM P. pyralis luciferase, 0.01% Tween, 0.05% BSA and dH2O) was then delivered by FRD to each well. Luciferase activity was then measured using a ViewLux CCD imager.
% is set by controls: 0 for no effect and ±100 for the full control effect.

| Structure (SMILES) | activity change, negative = inhibition |
| --- | --- |
| COc1ccc(C(=O)N2CCN(CC(=O)N3CCOCC3)CC2)cc1 | 0.787% [at 52.9 µM] |
| C=C1[C@H]2CC[C@@H]3[C@H]2C(C)(C)CCC[C@]13C | 1.59% |
| CC(=O)c1ccc2c(c1)N(CCCN1CCC(CCO)CC1)c1ccccc1S2 | 4.77% [at 52.9 µM] |
| CC(C)(C)Cl | 6.47% |
| O=[N+]([O-])c1cccc(S(=O)(=O)O)c1 | -0.719% |
| CCOC(=O)c1cccnc1 | 3.96% [at 52.9 µM] |
| O=C(O)CC(=O)C(=O)O | -1.08% |
| OC(CN1CCC(Cc2ccc(F)cc2)CC1)c1ccc(Cl)cc1 (stereo not given) | -0.0229% [at 52.9 µM] |
| CCCCc1ncc(/C=C(\Cc2cccs2)C(=O)O)n1Cc1ccc(C(=O)O)cc1 | -7.05% [at 52.9 µM] |
| CCCCCC[C@@H](O)C/C=C\CCCCCCCC(=O)OC | -0.72% |
| C[N+]1(CC2COC(c3ccccc3)(C3CCCCC3)O2)CCCCC1 (stereo not given) | 0.981% [at 52.9 µM] |
| O=C(Nc1ccc(S(=O)(=O)N2CCOCC2)cc1)c1cc(Cl)ccc1NS(=O)(=O)c1ccc(Cl)s1 | -0.438% [at 52.9 µM] |
| C/C=C/C=C/CO | 0.819% |
| CCC(C)(C)CC | -3.21% |
| C/C=C/C(=O)CC | 3.1% [at 23.6 µM] |
| Nc1cccc(S(=O)(=O)c2cccc(N)c2)c1 | 0.38% |
| O=C(O)c1ccc(-n2nc(-c3ccccc3O)nc2-c2ccccc2O)cc1 | 1.07% [at 52.9 µM] |
| C[C@@H](c1ncncc1F)C(O)(Cn1cncn1)c1ccc(F)cc1F (stereo not given in full) | 2.9% [at 52.9 µM] |
| COC(=O)C1=C(C)NC(COC(N)=O)=C(C(=O)OC(C)C)C1c1cccc(Cl)c1Cl (stereo not given) | 7.34% [at 52.9 µM] |
| COc1cc2nc(Cl)nc(N)c2cc1OC | 1.47% [at 52.9 µM] |

| Structure (SMILES) | activity change, negative = inhibition |
| --- | --- |
| CCOC(=O)C(F)(F)F | 5.9% |
| Brc1c2ccccc2c(Br)c2ccccc12 | 2.43% [at 10.5 µM] |
| O=C1[C@H]2CCCC[C@H]2C(=O)N1CCCCN1CCN(c2nsc3ccccc23)CC1 | 0.519% [at 52.9 µM] |
| C[C@@H]1C[C@H]2O[C@@]3(O[C@@H]2C(C)(C)O)[C@H](O)[C@@]2(C)[C@@H]4CC[C@H]5C(C)(C)[C@@H](O[C@@H]6OC[C@@H](O)[C@H](O)[C@H]6O)CC[C@@]56C[C@@]46CC[C@]2(C)[C@@H]13 | 3.01% [at 52.9 µM] |
| Clc1ccc2c(c1)CCc1cccnc1C2=C1CCNCC1 | 0.409% [at 52.9 µM] |
| CCCn1cnc2c1c(=O)n(CCCCC(C)=O)c(=O)n2C | 0.319% [at 52.9 µM] |
| Cc1c(N)cccc1[N+](=O)[O-] | 3% |
| CN1CCN(C(c2ccccc2)c2ccccc2)CC1 | 1.05% [at 52.9 µM] |
| CCOC(=O)C(=O)CCc1ccccc1 | -5.31% [at 52.9 µM] |
| O=C(CS)Nc1ccccc1 | -6.56% [at 52.9 µM] |
| COc1cc2nc(N(C)CCCNC(=O)C3CCCO3)nc(N)c2cc1OC (stereo not given) | 4.87% [at 52.9 µM] |
| C[C@@H]1C[C@H]2[C@@H]3CCC4=CC(=O)C=C[C@]4(C)[C@@]3(F)[C@@H](O)C[C@]2(C)[C@@]1(O)C(=O)COC(=O)c1ccncc1 | 1.37% [at 52.9 µM] |
| CCCCC | -5.81% |
| CCCCCCCCCCCCN1CCCCCC1=O | -11.2% |
| COCC(C)OC(C)=O (stereo not given) | 6.12% |
| O=C1c2ccccc2S(=O)(=O)N1CCCCN1CCN(c2ncccn2)CC1 | -2.98% [at 52.9 µM] |
| CCOc1ccc(O)cc1 | 0.143% |
| NS(=O)(=O)c1ccc(N2CCCCS2(=O)=O)cc1 | -0.468% [at 52.9 µM] |
| CC(C)(COC(=O)c1ccccc1)COC(=O)c1ccccc1 | -5.3% |
| CCCCCCCCO[C@@H]1O[C@H](CO)[C@@H](O)[C@H](O)[C@H]1O | 8.3% |
